Reference: publication PMC5700166
Where a chain is given by its changes, count along the chain named.

Key:
Assay in all cases: protein-binding microarray (PBM); PBM: ~300 nM protein, 6 mM HEPES pH 7.8, 80 mM KCl, 0.5 mM EDTA, 0.5 mM EGTA, 6% glycerol, 35 ng/ul poly-dIdC, 1% milk, 1 h, room temperature; Ap Aiptasia and Nv Nematostella (sea anemones) / Co Capsaspora / Aq Amphimedon (sponge) / Dm Drosophila / Hu human; RHD is the Rel homology domain; high values mean tight binding
Details in all cases: dsDNA, one strand shown
[1] = target: T1, GST-Ap-NF-kB RHD (Exaiptasia pallida (Aiptasia), UniProt A0A913YAJ5 2-422)
T1 sequence: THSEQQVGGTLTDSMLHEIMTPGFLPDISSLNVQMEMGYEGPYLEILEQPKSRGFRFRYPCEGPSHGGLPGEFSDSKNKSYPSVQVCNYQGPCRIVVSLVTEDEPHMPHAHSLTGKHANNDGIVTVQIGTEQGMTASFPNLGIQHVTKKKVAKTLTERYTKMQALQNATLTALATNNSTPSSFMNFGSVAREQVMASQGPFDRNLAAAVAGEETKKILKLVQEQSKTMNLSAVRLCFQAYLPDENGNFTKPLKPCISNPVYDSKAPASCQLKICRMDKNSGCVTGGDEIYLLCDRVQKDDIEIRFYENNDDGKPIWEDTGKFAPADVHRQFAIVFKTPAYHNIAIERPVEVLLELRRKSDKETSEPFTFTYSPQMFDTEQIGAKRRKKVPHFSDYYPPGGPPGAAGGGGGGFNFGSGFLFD

[2] = target: T2, GST-Nv-NF-kB (Cys allele) (Nematostella vectensis, UniProt E5G601 2-411)
T2 sequence: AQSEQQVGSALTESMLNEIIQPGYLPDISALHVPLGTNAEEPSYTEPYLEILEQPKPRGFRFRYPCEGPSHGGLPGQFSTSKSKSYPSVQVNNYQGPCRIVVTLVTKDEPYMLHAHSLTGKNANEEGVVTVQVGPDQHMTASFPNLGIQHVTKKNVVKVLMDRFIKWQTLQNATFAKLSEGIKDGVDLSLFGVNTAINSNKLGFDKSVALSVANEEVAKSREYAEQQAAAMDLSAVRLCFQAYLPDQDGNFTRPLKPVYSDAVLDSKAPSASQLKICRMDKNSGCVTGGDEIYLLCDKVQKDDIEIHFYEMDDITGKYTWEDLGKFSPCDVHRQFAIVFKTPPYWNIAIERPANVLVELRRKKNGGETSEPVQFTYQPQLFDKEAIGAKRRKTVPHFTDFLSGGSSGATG

[3] = target: T3, GST-Nv-NF-kB (Ser allele) (Nematostella vectensis, UniProt A7UNT2 2-411)
T3 sequence: T2 sequence with Q21R, C66S, S207N, E215Q, V217A, E225K, A268E, D399E

[4] = target: T4, GST-Co-NF-kB (Capsaspora owczarzaki, UniProt F1ARL5 200-546)
T4 sequence: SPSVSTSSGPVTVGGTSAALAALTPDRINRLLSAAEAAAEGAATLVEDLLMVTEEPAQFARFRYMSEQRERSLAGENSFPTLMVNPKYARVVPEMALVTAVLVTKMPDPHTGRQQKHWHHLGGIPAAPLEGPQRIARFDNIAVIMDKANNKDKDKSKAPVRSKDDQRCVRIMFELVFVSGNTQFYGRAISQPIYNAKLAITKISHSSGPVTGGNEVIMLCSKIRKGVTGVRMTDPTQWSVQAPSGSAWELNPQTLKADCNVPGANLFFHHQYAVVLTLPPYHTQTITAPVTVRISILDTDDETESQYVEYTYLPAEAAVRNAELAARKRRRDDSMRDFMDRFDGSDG

[5] = target: T5, GST-Dm-Relish (Drosophila melanogaster, UniProt Q94527 99-473)
T5 sequence: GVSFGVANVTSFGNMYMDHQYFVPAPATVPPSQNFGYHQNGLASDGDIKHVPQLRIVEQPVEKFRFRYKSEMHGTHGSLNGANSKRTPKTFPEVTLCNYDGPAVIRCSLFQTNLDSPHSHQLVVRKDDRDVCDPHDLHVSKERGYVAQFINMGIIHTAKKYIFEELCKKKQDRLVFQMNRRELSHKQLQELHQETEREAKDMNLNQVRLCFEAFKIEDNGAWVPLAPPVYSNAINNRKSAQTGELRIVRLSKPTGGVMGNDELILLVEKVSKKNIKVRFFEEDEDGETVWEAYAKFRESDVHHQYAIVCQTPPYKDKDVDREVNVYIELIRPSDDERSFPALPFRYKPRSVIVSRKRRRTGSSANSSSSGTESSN

[6] = target: T6, GST-Aq-NF-kB (Amphimedon queenslandica, UniProt A9Y5G7 2-389)
T6 sequence: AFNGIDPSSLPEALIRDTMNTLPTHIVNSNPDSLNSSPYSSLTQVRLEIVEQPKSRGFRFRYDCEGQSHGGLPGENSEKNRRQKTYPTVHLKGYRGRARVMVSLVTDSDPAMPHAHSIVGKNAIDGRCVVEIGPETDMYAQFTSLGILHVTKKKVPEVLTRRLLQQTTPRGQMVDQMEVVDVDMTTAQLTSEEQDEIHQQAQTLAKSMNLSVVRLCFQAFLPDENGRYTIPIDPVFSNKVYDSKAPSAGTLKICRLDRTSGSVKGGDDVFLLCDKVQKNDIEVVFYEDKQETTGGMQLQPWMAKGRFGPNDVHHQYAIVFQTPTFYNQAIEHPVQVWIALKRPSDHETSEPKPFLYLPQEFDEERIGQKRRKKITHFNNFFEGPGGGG

[7] = target: GST-Hu-p50 (Homo sapiens, UniProt P19838 7-356)
GST-Hu-p50, sequence (P19838 7-356): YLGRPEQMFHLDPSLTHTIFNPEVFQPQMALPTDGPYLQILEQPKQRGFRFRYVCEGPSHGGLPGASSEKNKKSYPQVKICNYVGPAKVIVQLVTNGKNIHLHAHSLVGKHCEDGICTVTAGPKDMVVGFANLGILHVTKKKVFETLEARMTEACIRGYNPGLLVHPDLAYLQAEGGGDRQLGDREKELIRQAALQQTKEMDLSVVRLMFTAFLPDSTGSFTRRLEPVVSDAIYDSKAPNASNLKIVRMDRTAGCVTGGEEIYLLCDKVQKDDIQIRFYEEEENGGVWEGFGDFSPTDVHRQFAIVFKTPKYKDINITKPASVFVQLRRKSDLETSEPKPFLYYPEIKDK

Sequence | binding signal [1] | binding signal [2] | binding signal [3] | binding signal [4] | binding signal [5] | binding signal [6] | binding signal [7]
CCGATTAACATCAAGGGGGAGATTGATGTTAATCGGGTCTTGATTCGCTTGACGCTGCTG | 6.99 z-score | 6.09 z-score | 7.57 z-score | 7.21 z-score | 3.01 z-score | 5.27 z-score | 7.18 z-score
CCGATTAACATCAATTTCCCAGGTGATGTTAATCGGGTCTTGATTCGCTTGACGCTGCTG | 2.16 z-score | 2.4 z-score | 3.53 z-score | 3.41 z-score | 1.61 z-score | 2.15 z-score | 3.21 z-score
CCGATTAACATCAAAAATCTCCCTGATGTTAATCGGGTCTTGATTCGCTTGACGCTGCTG | 3.7 z-score | 6.51 z-score | 6.86 z-score | 3.4 z-score | 2.94 z-score | 6.14 z-score | 4.72 z-score
CCGATTAACATCAGAATATCCCCTGATGTTAATCGGGTCTTGATTCGCTTGACGCTGCTG | 7.8 z-score | 7.86 z-score | 8.08 z-score | 3.97 z-score | 6.49 z-score | 5.85 z-score | 5.75 z-score
CCGATTAACATCAGGGGAAGTAATGATGTTAATCGGGTCTTGATTCGCTTGACGCTGCTG | 4.58 z-score | 6.3 z-score | 7.78 z-score | 5.87 z-score | 6.8 z-score | 4.63 z-score | 5.36 z-score
CCGATTAACATCAGGACTTCCCCTGATGTTAATCGGGTCTTGATTCGCTTGACGCTGCTG | 10.1 z-score | 10.5 z-score | 9.94 z-score | 4.57 z-score | 9.98 z-score | 10.4 z-score | 6.36 z-score
CCGATTAACATCAGGGGATGTGCTGATGTTAATCGGGTCTTGATTCGCTTGACGCTGCTG | 3.15 z-score | 3.45 z-score | 5.32 z-score | 1.81 z-score | 1.41 z-score | 2.79 z-score | 3.33 z-score
CCGATTAACATCAACTACCCCCCTGATGTTAATCGGGTCTTGATTCGCTTGACGCTGCTG | 4.79 z-score | 2.46 z-score | 3.11 z-score | 4.43 z-score | 3.4 z-score | 3.98 z-score | 3.1 z-score
CCGATTAACATCAGGGGGTTTTATGATGTTAATCGGGTCTTGATTCGCTTGACGCTGCTG | 9.65 z-score | 9.57 z-score | 10.2 z-score | 3.52 z-score | 10 z-score | 8.21 z-score | 7.82 z-score
CCGATTAACATCAAAAGTCCCCATGATGTTAATCGGGTCTTGATTCGCTTGACGCTGCTG | 7.92 z-score | 7.91 z-score | 7.59 z-score | 3.45 z-score | 8.38 z-score | 7.23 z-score | 6.84 z-score
CCGATTAACATCAGGGGGTTGACTGATGTTAATCGGGTCTTGATTCGCTTGACGCTGCTG | 4.64 z-score | 3.2 z-score | 3.62 z-score | 1.93 z-score | 4.51 z-score | 3.95 z-score | 4.25 z-score
